Test results: the supplement of paper PMC12669032
Values without a mark were called inactive.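 Rule for the calls: active = AUC reduced over 20% with Padj below 0.05 in at least 2 of 3 replicates; inactive = otherwise.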

Tests used:
Experiment in all cases: growth AUC relative to DMSO control (median of replicates) (fraction); higher = more growth (less inhibition), active = hit call of the paper
Conditions in all cases: 20 µM; 24 h
[1] = test system: Coprococcus comes
Method in brief: (§1)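 Gut bacterial monocultures were grown anaerobically at 37 °C in mGAM, starting at OD600 0.05, with 20 µM compound (1% DMSO) in round-bottom 96-well plates under pierced gas-permeable seals. OD600 was read hourly for 24 h. Area under the growth curve (minimum OD set to 0) was normalised to the plate median of DMSO controls, or to row and column medians on the industrial chemical plate. The value is the median of three biological replicates grown on separate days.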

[2] = test system: Escherichia coli ED1a
Method in brief: as §1

[3] = test system: Escherichia coli IAI1
Method in brief: as §1

[4] = test system: Eubacterium rectale
Method in brief: as §1

[5] = test system: Fusobacterium nucleatum subsp. animalis
Method in brief: as §1

[6] = test system: Lactobacillus gasseri
Method in brief: as §1

[7] = test system: Lactobacillus paracasei
Method in brief: as §1

[8] = test system: Odoribacter splanchnicus
Method in brief: as §1

[9] = test system: Parabacteroides distasonis
Method in brief: as §1

[10] = test system: Parabacteroides merdae
Method in brief: as §1

[11] = test system: Roseburia intestinalis
Method in brief: as §1

[12] = test system: Streptococcus salivarius
Method in brief: as §1

Row | SMILES | growth AUC [1] | growth AUC [2] | growth AUC [3] | growth AUC [4] | growth AUC [5] | growth AUC [6] | growth AUC [7] | growth AUC [8] | growth AUC [9] | growth AUC [10] | growth AUC [11] | growth AUC [12]
1 | CCCOC(=O)NCCCN(C)C | 0.979 | 1.02 | 0.979 | 0.952 | 0.984 | 0.951 | 1.04 | 1.01 | 0.989 | 0.977 | 1.02 | 0.967
2 | C#CCN(C)c1c(C#N)cnn1-c1nn2c(c1Cl)CCCC2 | 0.998 | 0.999 | 1.02 | 1.07 | 0.972 | 1.05 | 1.05 | 1.05 | 0.98 | 1.01 | 1.02 | 1.03
3 | COc1nc(N)nc(C(F)(F)F)n1 | 1.05 | 0.998 | 1 | 0.958 | 1.04 | 1.08 | 0.964 | 1.01 | 1.03 | 1.02 | 1.05 | 1
4 | CC(C)CCCCCOC(=O)C(C)Oc1ccc(Cl)cc1Cl (stereo not given) | 1.01 | 0.979 | 1.02 | 1.21 | 1.06 | 0.817 | 0.962 | 0.814 | 0.925 | 0.9 | 1.03 | 0.982
5 | CCN(CC)C(=O)SCc1ccccc1Cl | 1.01 | 1.04 | 1 | 0.939 | 0.964 | 1.1 | 0.994 | 1.12 | 0.92 | 0.95 | 1.01 | 1.02
6 | CN(C)c1ccc(N=NS(=O)(=O)[O-])cc1.[Na+] | 1.03 | 1.02 | 1.03 | 0.973 | 1.01 | 0.967 | 1.02 | 1.03 | 1.04 | 0.996 | 1.03 | 1.01
7 | COC(=O)C(Cl)Cc1ccc(Cl)cc1 (stereo not given) | 0.962 | 0.994 | 0.971 | 0.994 | 0.995 | 0.891 | 1.06 | 0.899 | 1 | 0.901 | 0.965 | 0.93
8 | NC(=O)c1nn(-c2c(Cl)cc(C(F)(F)F)cc2Cl)c(N)c1S(=O)C(F)(F)F (stereo not given) | 0.958 | 0.964 | 0.983 | 1.07 | 0.945 | 0.937 | 0.982 | 0.948 | 1.02 | 0.962 | 0.992 | 0.977
9 | O=C(O)CNC(=O)c1cnccc1C(F)(F)F | 0.96 | 1.03 | 1.02 | 1.01 | 1.14 | 0.903 | 1.11 | 1.02 | 1.03 | 0.992 | 1.03 | 1
10 | CC1=C(c2ccccc2)C(=O)N(C(C)(C)c2cc(Cl)cc(Cl)c2)CO1 | 0.972 | 1.01 | 0.987 | 0.982 | 0.935 | 1.01 | 1.04 | 0.972 | 0.732 (active) | 0.811 | 1.03 | 0.979
11 | O=C(O)C1(C(=O)Nc2ccc(Cl)cc2Cl)CC1 | 1.01 | 1.02 | 1.02 | 0.98 | 1.03 | 0.955 | 0.999 | 0.994 | 0.909 | 1.01 | 1.02 | 1.01
12 | N#Cc1cc(Cl)c(O)c(Cl)c1 | 1.02 | 0.926 | 0.9 | 0.972 | 1.03 | 1.17 | 1.03 | 0.998 | 0.956 | 0.93 | 1.08 | 1.02
13 | CCNc1nc(N)nc(Cl)n1 | 0.995 | 1 | 1 | 1.02 | 1.04 | 0.933 | 0.891 | 1.02 | 1.02 | 1.02 | 1.01 | 1.03
14 | CO/N=C(/C(=O)O)c1ccccc1CO/N=C(\C)c1cccc(C(F)(F)F)c1 | 0.977 | 0.986 | 0.979 | 1.07 | 1.04 | 0.948 | 1.02 | 0.775 | 0.985 | 0.99 | 1.01 | 0.915
15 | O.O.O=[N+]([O-])c1ccc([O-])cc1.[Na+] | 1.09 | 1.05 | 1.01 | 0.918 | 0.968 | 1.01 | 1.04 | 0.85 | 0.971 | 0.994 | 0.999 | 1.05
